Measured values as given in article PMC5540273 (PLoS ONE, 2017).

What was measured:
Conditions in all cases: concentration: 1 μM,replicates: in singlicate; n = 1
NEK11 = system: NEK11
NEK1 = system: NEK1
NEK2 = system: NEK2
NEK3 = system: NEK3
NEK4 = system: NEK4
NEK5 = system: NEK5
NEK6 = system: NEK6
NEK7 = system: NEK7
NEK9 = system: NEK9
NIK = system: T1, NIK
T1 construct: gene MAP3K14
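Note: KINOMEscan kinase panel screen.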

Cc1ccc(Nc2ccnc(Nc3ccc4c(c3)CS(=O)(=O)C4)n2)cc1O.Cl [GW579362]
%Inh (NEK11): 5% | %Inh (NEK1): 31% | %Inh (NEK2): 17% | %Inh (NEK3): 46% | %Inh (NEK4): 3% | %Inh (NEK5): 70% | %Inh (NEK6): 0% | %Inh (NEK7): 23% | %Inh (NEK9): 27% | %Inh (NIK): 27%

Cn1ccc2ncnc(Oc3ccc(NC(=O)Nc4cncc(C(F)(F)F)c4)c(Cl)c3)c21
%Inh (NEK11): 0% | %Inh (NEK1): 0% | %Inh (NEK2): 0% | %Inh (NEK3): 13% | %Inh (NEK4): 0% | %Inh (NEK5): 0% | %Inh (NEK6): 0% | %Inh (NEK7): 0% | %Inh (NEK9): 0% | %Inh (NIK): 0%

CC(C(=O)NC1CCN(c2ccnc(Nc3ccc(F)cc3)n2)C1)c1ccc(Cl)cc1 (stereo not shown) [GSK1379713]
%Inh (NEK11): 25% | %Inh (NEK1): 0% | %Inh (NEK2): 0% | %Inh (NEK3): 0% | %Inh (NEK4): 0% | %Inh (NEK5): 15% | %Inh (NEK6): 0% | %Inh (NEK7): 28% | %Inh (NEK9): 34% | %Inh (NIK): 11%

CN(c1ccccc1CNc1nc(Nc2ccc3c(c2)CC(=O)N3)ncc1C(F)(F)F)S(C)(=O)=O
%Inh (NEK11): 0% | %Inh (NEK1): 0% | %Inh (NEK2): 0% | %Inh (NEK3): 32% | %Inh (NEK4): 0% | %Inh (NEK5): 0% | %Inh (NEK6): 26% | %Inh (NEK7): 64% | %Inh (NEK9): 53% | %Inh (NIK): 0%

CN1CCN(CCNc2nc3cc(Oc4ccc(NC(=O)Nc5cc(C(F)(F)F)ccc5F)cc4)ccc3[nH]2)CC1.Cl.Cl [GW768504]
%Inh (NEK11): 0% | %Inh (NEK1): 0% | %Inh (NEK2): 0% | %Inh (NEK3): 20% | %Inh (NEK4): 0% | %Inh (NEK5): 1% | %Inh (NEK6): 0% | %Inh (NEK7): 0% | %Inh (NEK9): 0% | %Inh (NIK): 0%

COC(=O)c1cccc(NC(=O)NC2CCN(c3ccnc(Nc4cc(OC)c(OC)c(OC)c4)n3)C2)c1 (stereo not shown) [GSK1379767]
%Inh (NEK11): 0% | %Inh (NEK1): 52% | %Inh (NEK2): 22% | %Inh (NEK3): 17% | %Inh (NEK4): 0% | %Inh (NEK5): 100% | %Inh (NEK6): 0% | %Inh (NEK7): 37% | %Inh (NEK9): 26% | %Inh (NIK): 32%

CC(=O)c1c(-c2ccncc2)[nH]c(-c2ccncc2)c1C [GW493036]
%Inh (NEK11): 0% | %Inh (NEK1): 0% | %Inh (NEK2): 0% | %Inh (NEK3): 47% | %Inh (NEK4): 4% | %Inh (NEK5): 19% | %Inh (NEK6): 0% | %Inh (NEK7): 0% | %Inh (NEK9): 27% | %Inh (NIK): 28%

C[C@@H]1CNc2c(sc3ccc4nc(-c5ccncc5)ccc4c23)C(=O)N1
%Inh (NEK11): 0% | %Inh (NEK1): 0% | %Inh (NEK2): 0% | %Inh (NEK3): 30% | %Inh (NEK4): 0% | %Inh (NEK5): 0% | %Inh (NEK6): 3% | %Inh (NEK7): 5% | %Inh (NEK9): 0% | %Inh (NIK): 90.3%

O=C(NCC1CC1)c1ccc(-c2cc(C(=O)NC3CC3)ccc2F)cc1 [GW810445]
%Inh (NEK11): 0% | %Inh (NEK1): 3% | %Inh (NEK2): 0% | %Inh (NEK3): 0% | %Inh (NEK4): 0% | %Inh (NEK5): 0% | %Inh (NEK6): 0% | %Inh (NEK7): 0% | %Inh (NEK9): 0% | %Inh (NIK): 0%

N#Cc1cccc(C(=O)NC2CCN(c3ccnc(Nc4ccc(F)cc4)n3)C2)c1 (stereo not shown) [GSK1379708]
%Inh (NEK11): 3% | %Inh (NEK1): 0% | %Inh (NEK2): 0% | %Inh (NEK3): 7% | %Inh (NEK4): 11% | %Inh (NEK5): 5% | %Inh (NEK6): 12% | %Inh (NEK7): 0% | %Inh (NEK9): 0% | %Inh (NIK): 13%

Cn1ccc2ncnc(Oc3ccc(NC(=O)Nc4cc(C(C)(C)C)on4)c(Cl)c3)c21
%Inh (NEK11): 0% | %Inh (NEK1): 0% | %Inh (NEK2): 17% | %Inh (NEK3): 21% | %Inh (NEK4): 3% | %Inh (NEK5): 0% | %Inh (NEK6): 0% | %Inh (NEK7): 0% | %Inh (NEK9): 3% | %Inh (NIK): 0%

Cn1ccc2ncnc(Oc3ccc(NC(=O)Nc4ccnc(C(F)(F)F)c4)c(Cl)c3)c21
%Inh (NEK11): 0% | %Inh (NEK1): 0% | %Inh (NEK2): 0% | %Inh (NEK3): 11% | %Inh (NEK4): 0% | %Inh (NEK5): 0% | %Inh (NEK6): 0% | %Inh (NEK7): 0% | %Inh (NEK9): 5% | %Inh (NIK): 0%

Cc1nnc(-c2ccc3occ(-c4ccc(S(C)=O)cc4)c3n2)o1 (stereo not shown)
%Inh (NEK11): 0% | %Inh (NEK1): 0% | %Inh (NEK2): 0% | %Inh (NEK3): 23% | %Inh (NEK4): 0% | %Inh (NEK5): 0% | %Inh (NEK6): 0% | %Inh (NEK7): 0% | %Inh (NEK9): 0% | %Inh (NIK): 0%

Cn1ccc2ncnc(Oc3ccc(NC(=O)Nc4cnn(C(C)(C)C)c4)c(Cl)c3)c21
%Inh (NEK11): 0% | %Inh (NEK1): 0% | %Inh (NEK2): 0% | %Inh (NEK3): 12% | %Inh (NEK4): 0% | %Inh (NEK5): 6% | %Inh (NEK6): 2% | %Inh (NEK7): 0% | %Inh (NEK9): 0% | %Inh (NIK): 0%

CCn1c(-c2nonc2N)nc2cncc(Br)c21 [SB-738004]
%Inh (NEK11): 40% | %Inh (NEK1): 0% | %Inh (NEK2): 0% | %Inh (NEK3): 19% | %Inh (NEK4): 0% | %Inh (NEK5): 10% | %Inh (NEK6): 19% | %Inh (NEK7): 0% | %Inh (NEK9): 11% | %Inh (NIK): 79%

Cc1ccc(CC(=O)N2CCc3cc(-c4cn(C)c5ncnc(N)c45)ccc32)cc1 [GSK2634758]
%Inh (NEK11): 59% | %Inh (NEK1): 31% | %Inh (NEK2): 96.9% | %Inh (NEK3): 7% | %Inh (NEK4): 11% | %Inh (NEK5): 45% | %Inh (NEK6): 19% | %Inh (NEK7): 0% | %Inh (NEK9): 20% | %Inh (NIK): 16%
